Measured values from PubChem BioAssay (NCATS).
A number with no mark means an inactive call. Results filed as inconclusive are left out. Activity calls are given as the source filed them. Unless noted, the call rests on the fitted dose curve.

biological target: Lysosomal acid glucosylceramidase (Homo sapiens) (UniProt P04062); assay: Glucocerebrosidase-p2 (AID 348; in the data active means potency below about 10 µM; further: potency means the concentration at half of the fitted maximal effect); conditions: purified GBA, blue fluorogenic substrate, 40 min
Method in brief: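 Normal human glucocerebrosidase (0.2 nM) with blue fluorogenic substrate (80 uM final) in citrate/phosphate pH 5.9 with 10mM sodium taurocholate, 0.01% tween-20; 40 min RT, NaOH/glycine stop; fluorescence Ex 365/Em 440; AC50 from a titration from 0.6 nM upwards.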

Chain of Lysosomal acid glucosylceramidase (Homo sapiens) (P04062 whole entry, looked up): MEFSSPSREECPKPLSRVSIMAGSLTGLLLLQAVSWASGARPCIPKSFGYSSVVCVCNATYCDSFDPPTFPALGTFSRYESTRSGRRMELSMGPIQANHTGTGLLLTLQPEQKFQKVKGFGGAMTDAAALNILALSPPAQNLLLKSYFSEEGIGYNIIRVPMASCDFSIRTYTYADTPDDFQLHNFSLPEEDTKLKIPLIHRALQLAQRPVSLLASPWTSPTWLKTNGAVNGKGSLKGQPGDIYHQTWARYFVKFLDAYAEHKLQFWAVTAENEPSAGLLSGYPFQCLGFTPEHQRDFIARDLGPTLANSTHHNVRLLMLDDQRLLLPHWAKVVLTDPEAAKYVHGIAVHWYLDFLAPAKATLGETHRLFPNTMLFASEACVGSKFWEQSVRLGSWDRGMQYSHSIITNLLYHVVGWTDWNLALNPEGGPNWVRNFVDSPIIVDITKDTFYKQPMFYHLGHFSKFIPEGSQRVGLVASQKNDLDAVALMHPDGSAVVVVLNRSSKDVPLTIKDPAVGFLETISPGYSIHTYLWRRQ

Row | SMILES | Potency [µM]
1 | CN(C)C(=O)c1ccc(-c2cc(NCc3cccnc3)ncn2)cc1 | > 11.4
2 | Cc1noc(C)c1-c1cc(NCc2cccnc2)ncn1 | > 11.4
3 | CS(=O)(=O)Nc1cccc(-c2ccc3ncnc(NCCN4CCOCC4)c3c2)c1 | > 11.4
4 | COc1ccc2[nH]cc(CCNc3ncnc4ccc(-c5cccnc5)cc34)c2c1 | > 11.4
5 | Cn1c(=O)c(-c2cccc(C#N)c2)nc2cnc(Oc3ccccc3)nc21 | > 11.4
6 | O=c1c(-c2cc(F)cc(F)c2)nc2cnc(N3CCOCC3)nc2n1Cc1cccs1 | > 11.4
7 | CNc1ncnc2ccc(-c3ccccc3CN(C)C)cc12 | > 11.4
8 | CN(C)C(=O)c1ccc(-c2cc(Nc3ccccc3)ncn2)cc1 | > 11.4
9 | COc1cccc(Nc2ncc3ncc(=O)n(CCc4ccccc4)c3n2)c1 | > 11.4
10 | O=c1c(-c2ccc(F)cc2)nc2cnc(N3CCNCC3)nc2n1C1CC1 | > 11.4
11 | COc1ccc(-c2nc3cnc(Nc4cccc(OC)c4)nc3n(C[C@H]3CCCO3)c2=O)cc1 | > 11.4
12 | Cc1ccccc1-c1cc(N(C)C)ncn1 | > 11.4
13 | Cc1cccc(CNc2cc(-c3c(C)noc3C)ncn2)c1 | > 11.4
14 | COc1ccccc1CNc1cc(-c2c(C)noc2C)ncn1 | > 11.4
15 | Cn1c(=O)c(-c2ccc(Cl)cc2)nc2cnc(N3CCOCC3)nc21 | > 11.4
16 | COc1ncc2nc(C)c(=O)n(C3CC3)c2n1 | > 11.4
17 | Cc1noc(C)c1-c1ccc2ncnc(N3CCN(C)CC3)c2c1 | > 11.4
18 | CN(C)c1ccc(-c2ccc3ncnc(-n4ccnc4)c3c2)cc1 | > 11.4
19 | O=c1cnc2cncnc2n1Cc1ccccc1Cl | > 11.4
20 | CCNc1ncc2ncc(=O)n(CCOC)c2n1 | > 11.4

tested on: not listed separately; assay: AP1 Signaling Pathway (AID 357; active means well fitted curve in either direction with a large enough effect, not every such curve was filed as active;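 further: ME-180 reporter cells stimulated with EGF at its EC50 level; on the % scale 0 is the no-effect control and ±100 the full control effect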); conditions: ME-180 (cervical carcinoma) AP-1-bla reporter, EGF-induced, beta-lactamase ratio, 5 h; at 7.69 µM (top of the series) unless noted
Method in brief: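 Titration-series screen for positive or negative modulators of EC50 EGF-induced signaling in ME-180 cells carrying an AP-1-driven beta-lactamase reporter. After 5 hours at 37 degrees Celsius, CCF4 460nm/530nm emission ratio gave %Activity; AC50 values derived.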

Row | SMILES | activity change, negative = inhibition [%]
21 | Clc1ccccc1-c1ccc2ncnc(N3CCNCC3)c2c1 | 19.1
22 | COCCn1c(=O)c(-c2cn(C)c3ccccc23)nc2cnc(N3CCOCC3)nc21 | -12.3
23 | CN(C)c1ccc(-c2cc(Nc3ccc(F)cc3)ncn2)cc1 | -18.2
24 | COc1ncc2nc(-c3ccccc3)c(=O)n(-c3ccccc3)c2n1 | -21.5
25 | Cc1noc(C)c1-c1nccc(N2CCOCC2)n1 | 19
26 | FC(F)(F)c1ccccc1-c1cc(NCc2ccccc2)ncn1 | -15.2
27 | Cn1c(=O)c(-c2ccc(Cl)cc2)nc2cnc(Nc3ccccc3)nc21 | -22.9
28 | COc1ccc(Oc2ncc3nc(-c4ccc(Cl)cc4)c(=O)n(C[C@H]4CCCO4)c3n2)cc1 | -19.3
29 | COc1cccc(Nc2ncc3nc(C)c(=O)n(C4CC4)c3n2)c1 | -16.4
30 | CNc1nc(-c2ccc3c(c2)OCO3)nc2ccccc12 | 28.9
31 | COc1cccc(Cn2c(=O)c(C)nc3cnc(OC)nc32)c1 | -5.98
32 | COc1cccc(Cn2c(=O)cnc3cncnc32)c1 | 13.8
33 | COCCn1c(=O)c(-c2cc(F)cc(F)c2)nc2cnc(N3CCOCC3)nc21 | 11.2
34 | Cc1noc(C)c1-c1cc(NCc2cccnc2)ncn1 | 2.04
35 | CS(=O)(=O)Nc1cccc(-c2ccc3ncnc(NCCN4CCOCC4)c3c2)c1 | -17.6
36 | COCCn1c(=O)c(C)nc2cnc(N(C)C)nc21 | 3.65
37 | Cn1c(=O)c(-c2cccc(C#N)c2)nc2cnc(Oc3ccccc3)nc21 | -13.9
38 | O=c1c(-c2cc(F)cc(F)c2)nc2cnc(N3CCOCC3)nc2n1Cc1cccs1 | 6.66
39 | CNc1ncnc2ccc(-c3ccccc3CN(C)C)cc12 | -22.5
40 | CN(C)C(=O)c1ccc(-c2cc(Nc3ccccc3)ncn2)cc1 | -5.39
41 | Cc1ccccc1-c1cc(N(C)C)ncn1 | -2.87
42 | Cc1cccc(CNc2cc(-c3c(C)noc3C)ncn2)c1 | -5.03
43 | COc1ccccc1CNc1cc(-c2c(C)noc2C)ncn1 | 14.8
44 | COc1ncc2nc(C)c(=O)n(C3CC3)c2n1 | -5.11
45 | O=c1cnc2cncnc2n1Cc1ccccc1Cl | 8.55
46 | CCNc1ncc2ncc(=O)n(CCOC)c2n1 | -22.6
47 | COc1ccccc1-c1cncnc1NCCNC(C)=O | -8.57

biological target: Cytochrome P450 1A2 (Homo sapiens) (UniProt P05177); assay: p450-cyp1a2 (AID 410); conditions: recombinant CYP1A2, luciferin-ME demethylation, luminescence; series mostly up to 57 µM; activity change, negative = inhibition: at the top concentration; further: potency means the concentration at half of the fitted maximal effect;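 on activity change, negative = inhibition: -100% = full effect of reference inhibitor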
Method in brief: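 20nM CYP1A2, 100uM Luciferin-ME (=Km), 100mM KPO4; cpd 10 min RT; +NADPH regen, 60 min RT; stop/detect 20 min; luminescence. Normalized to furafylline 57 uM = full inhibition.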

Chain of Cytochrome P450 1A2 (Homo sapiens) (P05177 whole entry, looked up): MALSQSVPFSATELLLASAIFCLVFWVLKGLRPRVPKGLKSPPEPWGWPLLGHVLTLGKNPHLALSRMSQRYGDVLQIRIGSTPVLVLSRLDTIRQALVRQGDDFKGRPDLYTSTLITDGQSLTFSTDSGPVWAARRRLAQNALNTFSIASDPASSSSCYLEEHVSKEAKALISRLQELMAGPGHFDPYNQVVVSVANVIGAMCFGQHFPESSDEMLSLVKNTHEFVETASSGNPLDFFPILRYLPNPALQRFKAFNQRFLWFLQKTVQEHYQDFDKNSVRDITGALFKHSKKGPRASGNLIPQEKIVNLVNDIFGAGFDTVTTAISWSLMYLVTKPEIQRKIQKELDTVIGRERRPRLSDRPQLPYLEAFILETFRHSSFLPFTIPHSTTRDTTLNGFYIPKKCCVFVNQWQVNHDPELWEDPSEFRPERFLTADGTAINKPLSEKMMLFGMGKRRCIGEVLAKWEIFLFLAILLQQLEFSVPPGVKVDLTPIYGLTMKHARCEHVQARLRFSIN

Row | SMILES | Potency | activity change, negative = inhibition [%]
48 | Clc1ccccc1-c1ccc2ncnc(N3CCNCC3)c2c1 | 2 µM (active) | –
49 | CCNc1ncc2nc(-c3cccs3)c(=O)n(C)c2n1 | 1.58 µM (active) | –
50 | CN(C)c1ccc(-c2cc(Nc3ccc(F)cc3)ncn2)cc1 | 0.398 µM (active) | –
51 | COc1ncc2nc(-c3cccs3)c(=O)n(CCc3ccccc3)c2n1 | 1.26 µM (active) | –
52 | COc1ncc2nc(-c3ccccc3)c(=O)n(-c3ccccc3)c2n1 | 2 µM (active) | –
53 | Cc1noc(C)c1-c1nccc(N2CCOCC2)n1 | 0.631 µM (active) | –
54 | FC(F)(F)c1ccccc1-c1cc(NCc2ccccc2)ncn1 | 12.6 µM (active) | –
55 | COc1cccc(Nc2ncc3nc(C)c(=O)n(C4CC4)c3n2)c1 | 1.26 µM (active) | –
56 | COc1cccc(Cn2c(=O)c(-c3cc(F)cc(F)c3)nc3cnc(N(C)C)nc32)c1 | – | -19.4
57 | Cc1nc2cncnc2n(C2CC2)c1=O | 15.8 µM (active) | –
58 | COc1cccc(Cn2c(=O)cnc3cncnc32)c1 | 15.8 µM (active) | –
59 | COCCn1c(=O)c(-c2cc(F)cc(F)c2)nc2cnc(N3CCOCC3)nc21 | 12.6 µM (active) | –
60 | Cc1noc(C)c1-c1cc(NCc2cccnc2)ncn1 | 1 µM (active) | –
61 | CS(=O)(=O)Nc1cccc(-c2ccc3ncnc(NCCN4CCOCC4)c3c2)c1 | 25.1 µM (active) | –
62 | COCCn1c(=O)c(C)nc2cnc(N(C)C)nc21 | 3.98 µM (active) | –
63 | COc1ccc2[nH]cc(CCNc3ncnc4ccc(-c5cccnc5)cc34)c2c1 | 0.0794 µM (active) | –
64 | Cn1c(=O)c(-c2cccc(C#N)c2)nc2cnc(Oc3ccccc3)nc21 | 1.58 µM (active) | –
65 | CNc1ncnc2ccc(-c3ccccc3CN(C)C)cc12 | 3.16 µM (active) | –
66 | CN(C)C(=O)c1ccc(-c2cc(Nc3ccccc3)ncn2)cc1 | 12.6 µM (active) | –
67 | O=c1c(-c2ccc(F)cc2)nc2cnc(N3CCNCC3)nc2n1C1CC1 | 2.51 µM (active) | –
68 | Cc1ccccc1-c1cc(N(C)C)ncn1 | 2 µM (active) | –
69 | Cc1cccc(CNc2cc(-c3c(C)noc3C)ncn2)c1 | 1 µM (active) | –
70 | COc1ccccc1CNc1cc(-c2c(C)noc2C)ncn1 | 5.01 µM (active) | –
71 | Cn1c(=O)c(-c2ccc(Cl)cc2)nc2cnc(N3CCOCC3)nc21 | 2.51 µM (active) | –
72 | COc1ncc2nc(C)c(=O)n(C3CC3)c2n1 | 3.98 µM (active) | –
73 | Cc1noc(C)c1-c1ccc2ncnc(N3CCN(C)CC3)c2c1 | 12.6 µM (active) | –
74 | CN(C)c1ccc(-c2ccc3ncnc(-n4ccnc4)c3c2)cc1 | 0.316 µM (active) | –
75 | O=c1cnc2cncnc2n1Cc1ccccc1Cl | 15.8 µM (active) | –
76 | COc1ccccc1-c1cncnc1NCCNC(C)=O | – | -18.6
